# Most compounds without a hit are left out; they make up all but 7.3% or so of the library.
# FLuc counter: counter-screen for miR-21 project: firefly luciferase inhibitors or activators; purified FLuc, Km substrates, luminescence inhibition; Potency, µM (series often up to 57.5 µM), inactives show top-dose activity change, negative = inhibition, usual class: inhibitors; 360,000 tested, 6.9% active; AID 588342;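 note: plate controls were vehicle for no effect and reference inhibitor for full effect; nearly all actives have a fitted effect of over 55% in size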
# Target sequence (P08659 whole entry, looked up): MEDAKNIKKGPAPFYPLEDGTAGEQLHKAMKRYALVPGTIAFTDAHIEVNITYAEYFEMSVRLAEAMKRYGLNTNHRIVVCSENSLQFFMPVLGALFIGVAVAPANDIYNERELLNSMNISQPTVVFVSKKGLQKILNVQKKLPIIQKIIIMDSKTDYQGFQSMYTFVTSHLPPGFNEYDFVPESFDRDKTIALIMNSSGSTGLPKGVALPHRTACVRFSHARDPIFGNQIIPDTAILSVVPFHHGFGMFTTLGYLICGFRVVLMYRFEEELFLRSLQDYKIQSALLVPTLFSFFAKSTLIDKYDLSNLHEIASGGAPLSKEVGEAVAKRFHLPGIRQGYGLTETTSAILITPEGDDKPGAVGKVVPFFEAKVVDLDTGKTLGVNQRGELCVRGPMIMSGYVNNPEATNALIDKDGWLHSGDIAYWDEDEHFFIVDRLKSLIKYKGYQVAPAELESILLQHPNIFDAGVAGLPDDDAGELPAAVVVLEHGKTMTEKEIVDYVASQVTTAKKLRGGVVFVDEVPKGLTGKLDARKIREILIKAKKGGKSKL
#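 Purified P. pyralis luciferase (10nM final) with 10uM D-luciferin and 10uM ATP (Km levels) in 50mM Tris acetate pH 7.5, 10mM Mg acetate, 0.01% Tween-20, 0.05% BSA; qHTS 6-point titration, ~60 µM downward; luminescence read.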
# Rab9 promoter act: Rab9 promoter activation | Huh7 Rab9 promoter-luciferase reporter, luminescence, 24 h | Potency, µM (highest dose often 9.22 µM), for inactives: at the highest dose activation, negative = inhibition, actives largely listed as activators | 320,000 tested, 2.8% active | AID 485297; note: % of control where 0% means no effect; nearly all actives have a fitted effect of over 60% in size
#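 Measured in stably transfected Huh7 cells bearing a Rab9 promoter–luciferase construct: 24 h compound treatment at 37 °C, followed by luminescence detection.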
# KinaseGlo FLuc: blocks Kinase-Glo luciferase, a counter-screen artifact; AID 1379; Potency, µM (series often up to 38.3 µM), for inactives: at the top dose activity change, negative = inhibition, actives largely listed as inhibitors; Kinase-Glo luciferase, ATP luminescence, 8 min; 200,000 tested, 0.28% active; note: % is set by controls: 0 for no effect and ±100 for the full control effect; nearly all actives have a fitted effect of over 60% in size
#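 Substrate mix (final 50 mM imidazole pH 7.2, 50 mM KCl, 7 mM MgCl2, 10 uM ATP, 0.01% Tween 20, 0.05% BSA) plus pin-tool compound, then Kinase-Glo detection mix; 8 min ambient, luminescence read.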
# NPC1 prom act: activators of NPC1 promoter | 320,000 tested, 2.4% active | Huh7 NPC1 promoter luciferase reporter, 24 h | Potency, µM (highest dose often 9.22 µM), inactives show top-dose activation, actives largely listed as activators; note: % of control where 0% means no effect; nearly all actives have a fitted effect of over 60% in size
#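 Huh7 reporter cells (NPC1 promoter driving luciferase) are dosed with compound for 24 h at 37 °C, 5% CO2; luciferase detection reagent is then added and luminescence measured after 10 min at ambient temperature.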
# SMN2 splice enh: SMN2 splice variant enhancement. Potency, µM (doses to about 46.1 µM), for the others: at the top dose activity change, positive = activation, usual class: activators. HEK293 SMN2-luciferase splicing reporter, luminescence, 30-36 h. AID 1458. 210,000 tested, 2.8% active; note: % of control where 0% means no effect; nearly all actives have a fitted effect of over 55% in size
#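 HEK293 cells carry an SMN2 […]–luciferase reporter in which exon 7 inclusion puts luciferase in frame. Cells were plated 10-12 h before compound addition, then incubated 30-36 h at 37C. ONE-Glo luminescence was read; sodium butyrate at 4.5 mM final served as control.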
# ELG1 genotoxic: induces genotoxicity in HEK293T cells with luciferase-tagged ELG1; 330,000 tested, 1.3% active; HEK293T ELG1-luciferase reporter, luminescence, 16 h; AID 504466; Potency, µM (titrated, usually from 46 µM), inactives show at the top dose activity change, positive = activation, most hits filed as activators; note: % of control where 0% means no effect; nearly all actives have a fitted effect of over 60% in size
#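 Quantitative HTS format in 1536-well plates. HEK293T ELG1-luciferase reporter cells receive test compound and are incubated 16 hr at 37 °C, 5% CO2; ONE-Glo added, 30 min room temperature, then luminescence read.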
# Active calls of the source: *; ? = inconclusive; / = no result given; ! = not active in a repeat; [ ] = remark or other dose. Calls come from the whole dose curve; as a rule, active = well fitted curve in the direction sought with a large enough effect; inconclusive = small, poorly fitted or top-dose-only effect, or another doubt; inactive = no such curve, though single readings can be large; an effect the other way counts as inactive or inconclusive. Potency is the fitted concentration of half-maximal effect.
SMILES,FLuc counter,Rab9 promoter act,KinaseGlo FLuc,NPC1 prom act,SMN2 splice enh,ELG1 genotoxic
COc1ccc(Cl)cc1NC(=O)CN1C(=O)CSc2ccc(S(=O)(=O)N3CCCC3)cc21,-8%,/,/,/,/,/
Cc1ccc(NC(=O)c2cc(S(=O)(=O)N3CCCCC3)c[nH]2)cc1N(C)C,0%,/,/,/,/,/
[O-]/[N+](=C\c1cccc(Br)c1)c1ccccc1,24µM*,19%,?,2%,27%,15%
O=C(Nc1cccc(-c2cnc3ccccc3n2)c1)c1ccco1,?,3%,-3%,4%,0%,4%
Cc1occc1C(=O)Nc1ccc2ccccc2c1,3.4µM*,2.5µM*,-28%,1.4µM*,11µM*,?
CCc1nnc(NS(=O)(=O)c2ccc(N/C=C\C(=O)c3cccc(OC)c3)cc2)s1,17µM*,-7%,0%,1%,3%,10%
O=C(Nc1nccs1)c1ccc(-c2ccc(Cl)cc2Cl)o1,0.85µM*,3.2µM*,-5%,3.5µM*,14µM*,?
O=C(NCCSc1ccccn1)c1ccc(Cl)cc1,3.4µM*,0.63µM*,0%,0.63µM*,2.2µM*,?
CCc1ccc(N(CC)C(=O)c2ccc3c(=O)n4c(nc3c2)CCCCC4)cc1,-11%,/,/,/,-1%,/
O=C(Cc1ccccc1)Nc1ccc2oc(-c3ccncc3)nc2c1,-8%,18%,-3%,8%,13%,2%
Cc1cc2nc(CS)[nH]c2cc1C,4.8µM*,12%,/,8%,/,4%
COc1cc(CN(C(=O)c2ccccc2)c2ccccn2)cc(OC)c1OC,-2%,/,/,/,/,/
O=C(CCc1ccccc1)Nc1cccc([N+](=O)[O-])c1,-14%,0%,5%,8%,9%,-1%
C/C(=N/OC(=O)c1cccc(Cl)c1)c1nccs1,2.1µM*,1%,-13%,4%,-4%,-3%
COc1ccc(NC(=O)CN(C)S(=O)(=O)c2ccc(C(=O)N3CCOCC3)s2)cc1,-8%,/,/,/,/,/
CCc1ccc2c(c1)[C@H]1OCC[C@H]1[C@@H](c1cccs1)N2,15µM*,-22%,9%,-16%,-23%,3%
CCc1ccc(NC(=O)Cn2c(=O)n(CCCCC(=O)NCCc3ccccc3)c(=O)c3ccccc32)cc1,2%,/,/,/,-13%,/
COC(=O)c1ccc(NC(=O)Nc2ccc(F)c(Cl)c2)cc1,27µM*,29%,-1%,14%,-16%,8%
CCOC(=O)c1cc(-c2ccc(OC)cc2)n(CCC(=O)NCCc2ccccc2)c1C,-5%,/,/,/,/,/
CCc1ccc(CN(Cc2ccco2)c2cnc(S(C)(=O)=O)nc2C(=O)Nc2cccc(C)c2)cc1,4%,/,/,/,/,/
COc1ccc(CNc2ncnc3ccc(-c4ccccc4CN(C)C)cc23)c(OC)c1,/,/,-3%,/,-9%,/
COc1cccc(Cn2c(=O)n(CCc3ccccc3)c(=O)c3c2c2cc(OC)ccc2n3C)c1,-2%,/,/,/,/,/
COc1ccc(CN2CCc3nc(N4CCN(c5ccc(F)cc5)CC4)ncc3C2)c(OC)c1OC,-3%,/,/,/,/,/
COC(=O)c1ccc(NC(=O)N2CCc3c([nH]c4ccccc34)C2c2ccc(C)cc2)cc1 (stereo unspecified),-6%,/,/,/,-3%,/
CC(C)Oc1ccc(C(=O)N(Cc2ccco2)Cc2cccs2)cc1,-18%,/,/,/,-1%,/
SMILES,FLuc counter,Rab9 promoter act,KinaseGlo FLuc,NPC1 prom act,SMN2 splice enh,ELG1 genotoxic
COC(=O)c1sccc1S(=O)(=O)N(CC(=O)NCc1ccc(F)cc1)c1ccc(C)c(C)c1,-2%,/,/,/,/,/
COc1cccc(C(=O)Nc2ccc(NC(C)=O)cn2)c1,21µM*,?,-5%,?,?,?
CCN(C(=O)c1ccc2c(c1)N(Cc1cccc(Cl)c1)C(=O)c1ccccc1S2=O)c1ccccc1 (stereo unspecified),-1%,/,/,/,/,/
Cn1cnc(S(=O)(=O)N2CCC(C(=O)NCc3ccc(F)cc3)CC2)c1,0%,/,/,/,/,/
COc1ccc(NC(=O)Cn2cc(C(=O)c3ccc(C)c(C)c3)c(=O)c3cc(OC)ccc32)cc1,-8%,/,/,/,-4%,/
CCCS(=O)(=O)c1ncc(Cl)c(C(=O)N(Cc2ccccc2)Cc2ccco2)n1,-17%,/,/,/,-64%,/
O=C(c1ccc([N+](=O)[O-])o1)N1CCc2ccccc21,-1%,27%,/,3%,/,1%
Cc1ccc(C(=O)COC(=O)[C@@H](NC(=O)c2ccco2)C(C)C)s1,/,/,/,/,/,5%
Cc1csc2nc(CSc3ccc(Cl)cc3)cn12,5.4µM*,2.5µM*,-11%,2.5µM*,5µM*,?
Cc1[nH]c2ccc3ncccc3c2c1C,21µM*,3%,-4%,1%,-30%,3%
COc1ccc(-c2cn3c(n2)sc2cc(C(=O)NCc4ccccc4)ccc23)cc1,2%,/,/,/,/,/
CCOc1ccc(-c2cc(C(=O)NCCCN3CCOCC3)c3ccccc3n2)cc1,8.5µM*,1%,/,15%,/,2%
O=C(OCC(=O)c1c[nH]c2ccccc12)c1cccc([N+](=O)[O-])c1,17µM*,13%,/,16%,/,11%
COC(=O)c1ccc(C)c(NC(=O)CCc2ccc(OC)c(OC)c2)c1,5%,-10%,6%,0%,-32%,-16%
CCn1cc([N+](=O)[O-])c(C(=O)Nc2ccc3c(c2)OCCO3)n1,19µM*,?,-14%,?,?,?
Oc1c(Cl)cc(Cl)cc1CNc1ccc(Br)cn1,?,4%,-1%,0%,-7%,?
Cc1ccc(NC(=O)C(=O)N2CCCC2)cc1Cl,2.1µM*,2.8µM*,-1%,3.2µM*,10µM*,?
Cn1c(SCc2ccccc2Cl)nc2ccccc21,6µM*,?,-26%,2.5µM*,111%,5.8µM*
Cc1ccc(S(=O)(=O)N2CCOCC2)cc1NC(=O)c1cc2c(s1)CCC2,1%,-4%,21%,-2%,-16%,-5%
CCN1CCC(N(Cc2cccc(OC)c2)C(=O)Nc2cccc(C(F)(F)F)c2)CC1,-1%,/,/,/,/,/
Cc1ccc(-c2csc(NC(=O)C3CSC4(C)CCC(=O)N34)n2)cc1 (stereo unspecified),-3%,10%,/,-2%,/,14%
Cn1cc(Cl)c(/C(N)=N/OC(=O)c2ccccc2C(F)(F)F)n1,12µM*,4.5µM*,/,3.5µM*,/,21µM*
CN(C)c1ccc(C(C#N)c2ccccc2)nn1 (stereo unspecified),-4%,1.4µM*,-2%,3.2µM*,6%,1%
Fc1ccccc1-c1nc(-c2ccc(Br)o2)no1,0.85µM*,?,/,0.5µM*,/,?
O=C(c1cn(-c2ccccc2)nc1-c1cccs1)N1CCN(c2ccccn2)CC1,3.8µM*,3%,1%,-4%,-36%,-18%
